Source: PubChem BioAssay AID1851 (National Center for Advancing Translational Sciences (NCATS), 2009)
Where “and” joins values, the source holds several entries; their conditions need not be identical. Equal values may be shown once. Among all 16,000 compounds or so, about 5,800 (36%) were called active. Another 23% or so got no clear call; they are omitted. Calls come from the whole dose curve; as a rule, active = well fitted curve in the direction sought with a large enough effect; inconclusive = small, poorly fitted or top-dose-only effect, or effect the other way; inactive = no such curve, though single readings can be large or run the other way. The list shows a part of the results.

Molecular target: Cytochrome P450 2C19 (Homo sapiens) (UniProt P33261)
Sequence (P33261 whole entry, looked up): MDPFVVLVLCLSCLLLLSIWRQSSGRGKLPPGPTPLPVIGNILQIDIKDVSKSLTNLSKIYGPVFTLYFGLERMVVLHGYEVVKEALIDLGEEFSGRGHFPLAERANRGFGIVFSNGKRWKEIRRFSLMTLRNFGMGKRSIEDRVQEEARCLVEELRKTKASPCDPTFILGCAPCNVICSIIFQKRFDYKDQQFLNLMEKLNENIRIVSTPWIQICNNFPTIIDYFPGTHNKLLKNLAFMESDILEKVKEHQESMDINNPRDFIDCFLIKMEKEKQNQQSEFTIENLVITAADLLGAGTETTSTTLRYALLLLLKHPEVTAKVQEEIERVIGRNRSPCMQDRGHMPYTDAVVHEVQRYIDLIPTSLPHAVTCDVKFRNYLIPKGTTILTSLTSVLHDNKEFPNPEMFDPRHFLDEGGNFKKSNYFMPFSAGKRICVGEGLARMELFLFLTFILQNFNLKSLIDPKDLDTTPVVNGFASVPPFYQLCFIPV
Test: Cytochrome panel assay with activity outcomes
Conditions: recombinant CYP, pro-luciferin dealkylation, luminescence, p450-cyp2c19; series mostly up to 57.1 µM; activity, negative = inhibition: at the top concentration
% is set by controls: 0 for no effect and ±100 for the full control effect.

| SMILES | AC50 | activity, negative = inhibition |
| --- | --- | --- |
| COc1ccc(C(=O)CN2CCN(c3ccc(F)cc3)CC2)cc1OC | 14.1 µM (active) | – |
| Cc1oc(C(C)(C)C)cc1C(=O)Nc1cccc(/C=C/C(=O)O)c1 | – | -12.3% (inactive) |
| O=C(NCc1ccccc1)C(c1cccs1)N(Cc1cccs1)C(=O)c1cnccn1 (stereo not given) | 3.55 µM (active) | – |
| Nc1nc(Cl)cc(N2CCC(c3cc(-c4ccc(Cl)cc4Cl)n[nH]3)CC2)n1 | 3.98 µM (active) | – |
| O=Nc1c(O)n(Cc2ccc(Cl)cc2)c2ccccc12 | 0.794 µM (active) | – |
| Cc1ccccc1NS(=O)(=O)c1ccc2[nH]cc(C(=O)N(C)Cc3ccco3)c(=O)c2c1 | 25.1 µM (active) | – |
| O=C(N/N=C/c1cc([N+](=O)[O-])ccc1N1CCNCC1)c1ccc([N+](=O)[O-])cc1 | – | -15.8% (inactive) |
| O=C1c2ccccc2C(=O)N1CC1c2ccccc2CCN1S(=O)(=O)c1ccccc1 (stereo not given) | 2 µM (active) | – |
| O=C1Nc2ccc(F)cc2C12SCCS2 | 11.2 µM (active) | – |
| CCC(=O)OCc1c(C(F)(F)F)nn(C)c1Sc1ccc(F)cc1 | 1.41 µM (active) | – |
| NCCS | – | -17% (inactive) |
| CN(C)CCn1c(=O)n(Cc2ccco2)c(=O)c2c3c(sc21)CCCCC3 | 15.8 µM (active) | – |
| Fc1ccc(NC(=S)NCCc2ccccc2)c(F)c1F | 0.355 µM (active) | – |
| CCOC(=O)c1cc(-c2ccc(Cl)cc2)nc2c1c(C)nn2CCC#N | 14.1 µM (active) | – |
| Cc1cc(C2C(C#N)=C(N)Oc3n[nH]c(C)c32)c(C)s1 (stereo not given) | 11.2 µM (active) | – |
| COCCCNC(=O)C1CCN(S(=O)(=O)N(CC(C)C)CC(C)C)CC1 | – | -29.5% (inactive) |
| CCOC(=O)C1(C(=O)O)NC(=O)CC1c1ccccc1 (stereo not given) | – | -18.1% (inactive) |
| c1nc(NCCc2cnc[nH]2)c2[nH]cnc2n1 | – | -12.5% [at 11.4 µM] (inactive) |
| CN1CCN(c2ncc3nc(-c4ccc(Cl)cc4)c(=O)n(Cc4cccs4)c3n2)CC1 | – | -10.7% (inactive) |
| Oc1ccc2ccccc2c1C=NCc1c(O)ccc2ccccc12 | – | -16.5% [at 11.4 µM] (inactive) |
| O=C(O)CN(CCOCCOCCN(CC(=O)O)CC(=O)O)CC(=O)O | – | 9.23% (inactive) |
| Cn1c(Cc2cccc3ccccc23)nnc1SCC(=O)N1CCN(c2ccccc2)CC1 | 25.1 µM (active) | – |
| CCCCN(C)Cc1c(C)[nH]c2ccc(Cl)cc2c1=O | – | -27.8% (inactive) |

| SMILES | AC50 | activity, negative = inhibition |
| --- | --- | --- |
| OC[C@@H]1O[C@@H](N2CCN([C@@H]3O[C@@H](CO)[C@@H](O)[C@H](O)[C@H]3O)CC2)[C@@H](O)[C@H](O)[C@H]1O | – | 29.2% [at 11.4 µM] (inactive) |
| CC(CCc1ccccc1)NS(=O)(=O)c1ccccc1 (stereo not given) | 2.51 µM (active) | – |
| Clc1ccc(N2CCCCCC2)nn1 | – | -6.14% (inactive) |
| NCCS(=O)O | – | -19.8% (inactive) |
| C[C@]1(C2CCCC2)Cc2cc(OCC(=O)O)c(Cl)c(Cl)c2C1=O | – | 42.7% (inactive) |
| O=C(Cn1c(=O)n(Cc2ccco2)c(=O)c2c3c(sc21)CCCCC3)c1ccccc1 | 7.08 µM (active) | – |
| COc1cccc(Nc2ncc3ncc(=O)n(CCC#N)c3n2)c1 | – | -23.9% (inactive) |
| O=C(O)c1cccnc1 | – | 6.1% [at 25.6 µM] (inactive) |
| COc1ccc(C(=O)Nc2ccc(C(=O)OCC(=O)c3ccccc3)cc2)cc1 | – | -13.4% (inactive) |
| COc1ccc(NC(=O)N2CCC3(CC2)CCN(C(=O)c2cccc(F)c2)CC3)cc1 | – | 7.83% (inactive) |
| CC(C)CO/N=C1/[C@H]2O[C@@H]2[C@@H](O)[C@H]2[C@H]1CCn1c(=O)n(-c3ccccc3)c(=O)n12 | – | 15.7% [at 11.4 µM] (inactive) |
| O=C(c1cc(C(F)(F)F)cc(C(F)(F)F)c1)N1CCC2(CCN(Cc3ccccc3)CC2)CC1 | – | 3.98% (inactive) |
| CCN1CCCC1CNC(=O)CCNC(=O)c1cc(OC)c(OC)c(OC)c1 (stereo not given) | – | 1.37% (inactive) |
| O=C1C2Sc3[nH]c(=O)sc3C(c3ccccc3)C2C(=O)N1c1ccc(Cl)cc1 (stereo not given) | 2.82 µM (active) | – |
| COc1cccc(-c2nc(N(C)C)c3ccccc3n2)c1 | 20 µM (active) | – |
| Cc1cccc(-n2nc([N+](=O)[O-])c(=NCc3cccnc3)n2O)c1 | 6.31 µM (active) | – |
| Cc1ccc(C(=O)NC(=S)NCC2CCCO2)cc1 (stereo not given) | 6.31 µM (active) | – |
| C[C@@H]1O[C@H]2C3=C(C(=O)[C@H]4O[C@@H]4[C@H]3O)[C@@H]1[C@@H]1[C@@H](C)OC=C3[C@H](O)[C@H]4O[C@@H]4/C(=N\OCc4ccccc4)[C@]312 | 0.631 µM (active) | – |
| O=c1[nH]cc(CS(=O)(=O)Cc2c[nH]c(=O)[nH]c2=O)c(=O)[nH]1 | – | 41% [at 11.4 µM] (inactive) |
| Cc1ccc(C)c(Nc2nc3nonc3nc2N2CCOCC2)c1 | 25.1 µM (active) | – |
| O=C1Nc2ccc(F)cc2C12Nc1ccccc1-c1nnc(SCc3ccccc3F)nc1O2 (stereo not given) | 4.47 µM (active) | – |
| COc1ccccc1CNc1ncnc2ccc(-c3ccccc3CN(C)C)cc12 | – | -41.1% (inactive) |
| Cc1c(Br)c([N+](=O)[O-])nn1C(C)C(=O)Nc1nccs1 (stereo not given) | 10 µM (active) | – |

| SMILES | AC50 | activity, negative = inhibition |
| --- | --- | --- |
| CCC(=O)Nc1ccccc1C(=O)OCC(=O)c1cccc2ccccc12 | 4.47 µM (active) | – |
| COc1ccc(OC)c2[nH]c(=O)c(CCNC(=O)C3CCCCC3)cc12 | 10 µM (active) | – |
| CCOC(=O)C1(S(=O)(=O)c2ccc(Cl)cc2)CCN(Cc2ccc(Cl)cc2)CC1 | 2.24 µM (active) | – |
| S=C1N[C@H](c2ccccc2)N[C@H](c2ccccc2)S1 | 3.98 µM (active) | – |
| COc1ccc(Oc2ncc3nc(CCc4ccccc4)c(=O)n(C)c3n2)cc1 | 10 µM (active) | – |
| N=C(N)SCCc1ccc(CCSC(=N)N)cc1 | – | -4% (inactive) |
| COc1ccccc1N1CCN(c2nc(-c3ccccc3)cc(C(F)(F)F)n2)CC1 | 1 µM (active) | – |
| Cc1nn(C(C)C(=O)Nc2sc3c(c2C#N)CCCC3)c(C)c1[N+](=O)[O-] (stereo not given) | 10 µM (active) | – |
| COC(=O)C1CCC(C)(C(=O)Nc2ccccc2)C1(C)C (stereo not given) | 3.55 µM (active) | – |
| COC(=O)[C@@]1(Cc2ccc(F)cc2)[C@H]2c3cc(C(=O)N4CCCC4)n(Cc4ccc(C)o4)c3C[C@H]2CN1C(=O)c1ccccc1 | 5.01 µM (active) | – |
| CC(C)=CCC/C(C)=C/CO/N=C1/C[C@@H](O)[C@@H](O)[C@@H]2[C@@H]3C(=O)N(C[C@@H]4CCCO4)C(=O)[C@H]3CC[C@@H]12 | – | 29.8% [at 11.4 µM] (inactive) |
| C[C@@H](C(=O)NCc1ccccn1)[C@@H]1C[C@@]1(C)[C@@H](NC(=O)OCc1ccccc1)c1ccccc1 | 2.51 µM (active) | – |
| COc1cccc(N(C(=O)Cn2nnc(-c3ccc(C)cc3)n2)C(C(=O)NC(C)(C)C)c2c[nH]c3ccccc23)c1 (stereo not given) | 10 µM (active) | – |
| CCCc1cc2c(cc1NC(=O)c1ccc(Br)cc1)OCO2 | 0.0794 µM (active) | – |
| CCCCN1CSC(=S)N(Cc2ccccc2)C1 | 1.26 µM (active) | – |
| O=C(NCc1cccnc1)c1sc2cc(Cl)ccc2c1Cl | 2 µM (active) | – |
| COc1cc(-c2nnc(COC(=O)c3c4c(nc5ccccc35)CCCC4)o2)cc(OC)c1OC | 1.78 µM (active) | – |
| CN(C)C(=O)c1ccc(-c2nccc(NCc3cccnc3)n2)cc1 | – | -1.41% (inactive) |
| COc1ccc(CNC(=O)C(c2ccc(C)cc2)N(Cc2cccs2)C(=O)c2ccc3c(c2)OCCO3)cc1 (stereo not given) | 2.82 µM (active) | – |
| COc1ccc(OC)c(NC(=O)c2cc3n(n2)C(C(F)(F)F)CC(c2ccc4c(c2)OCO4)N3)c1 (stereo not given) | – | -10.9% (inactive) |
| CC(C)(C)C(=O)Nc1ccnc(-c2cccnc2)n1 | 2.24 µM (active) | – |
| C[C@@]12C[C@H](O)[C@@H]3[C@H](CCC4=CC(=O)CC[C@]43C)[C@H]1CC[C@@H]2c1csc(N)n1 | 3.98 µM (active) | – |
| O=C(c1ccco1)N1CCC[C@@]2(CCN(c3ccccc3)C2)C1 | 5.01 µM (active) | – |

| SMILES | AC50 | activity, negative = inhibition |
| --- | --- | --- |
| COC(=O)C/C=C\[C@@H](C)[C@@H](/C=N\O[C@@H](C)c1cn([C@H](CO)Cc2ccccc2)nn1)NS(=O)(=O)c1ccc(C)cc1 | – | 14.8% [at 11.4 µM] (inactive) and -27.5% [at 11.4 µM] (inactive) |
| Cc1cc2ccccc2c[n+]1CC(O)C[n+]1cc2ccccc2cc1C | – | 3.92% [at 11.4 µM] (inactive) |
| O=C(Nc1ccc2c(c1)OCCO2)c1cccc2nc3ccccc3nc12 | 4.47 µM (active) | – |
| Cc1cc2cc3c(C)cc(=O)oc3c(C)c2o1 | – | 7.53% [at 25.6 µM] (inactive) |
| O=c1cc(O)cc(/C=C\c2ccc(O)c(O)c2)o1 | – | -24.2% (inactive) |
| CCOC(=O)Nc1ccc2c(c1)OCO2 | 20 µM (active) | – |
| COc1cccc(Nc2ncc3nc(-c4cccs4)c(=O)n(-c4ccccc4)c3n2)c1 | – | 4.9% (inactive) |
| NS(=O)(=O)c1ccc(NCc2ccccc2OCc2ccccc2F)cc1 | 6.31 µM (active) | – |
| CCCCCOc1ccc(C(=O)NCC2(c3ccccc3)CCOCC2)cc1 | 7.94 µM (active) | – |
| Cc1cc(C)c(S(=O)(=O)NCC2CCC(C(=O)NCc3ccc4c(c3)OCO4)CC2)c(C)c1 (stereo not given) | 6.31 µM (active) | – |
| CCCC1(C(=O)OC)C=C2C(=C(c3ccccc3)C(=O)C2C)CN1 (stereo not given) | 7.94 µM (active) | – |
| Cc1ccccc1-c1ccc2ncnc(N3CCN(C)CC3)c2c1 | – | -43.3% (inactive) |
| CCOC(=O)c1c(NC(=O)Cn2nc([N+](=O)[O-])c(Br)c2C)sc2c1CCC(C)C2 (stereo not given) | 8.91 µM (active) | – |
| CC(C)C(NC(=O)OCc1ccccc1)C(=O)O (stereo not given) | – | -12.5% (inactive) |
| CCN1CCc2nc(N)oc2CC1 | – | -9.67% (inactive) |
| O=C(CSc1nncn1-c1ccccc1)Nc1ccc(N2CCOCC2)cc1 | – | -29.9% (inactive) |
| CC1CCCC(n2c(=S)[nH]c3ccccc3c2=O)C1C (stereo not given) | 0.1 µM (active) | – |
| NC(N)=N/N=C\c1ccc(O)c(C(=O)O)c1 | – | 16.2% [at 11.4 µM] (inactive) |
| Cc1cc(C(C)(C)C)cc(C)c1CC1=NCCN1 | – | -32.4% [at 25.6 µM] (inactive) |
| Cc1cccc(Cc2c(C)nc3nc(SCC(=O)NCc4ccco4)nn3c2C)c1 | 5.01 µM (active) | – |
| CN(Cc1ccccc1)S(=O)(=O)c1ccc(OCC(=O)N2CCOCC2)cc1 | – | -58.2% (inactive) |
